Laboratory results from the supplement of paper PMC12350171.
Counter-ions that a name gives are not always drawn.

Assays:
Conditions in all cases: 20 µM
[1] = test system: Salmonella enterica typhimurium; test: growth AUC normalised to DMSO control (fraction of control); higher = less growth inhibition, active = hit call of the paper
Method in brief: (§1)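 For the AUC endpoint, growth curves were integrated by the trapezoidal rule up to the exponential-to-stationary transition and normalised to DMSO controls on the same plate. The curves came from OD578 readings taken hourly for 24 h, in three biological replicates. Pathogens had been passaged anaerobically twice and inoculated at an OD578 of 0.01 into pre-reduced mGAM plates carrying 20 μM compound and 1% DMSO, sealed with breathable membranes. Medium for Haemophilus parainfluenzae also contained hemin and NAD.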

Shigella flexneri = test: as above
Method in brief: as §1

Vibrio cholerae = test: as above
Method in brief: as §1

[2] = test system: Yersinia pseudotuberculosis; test: as above
Method in brief: as §1

P. vulgatus RND KO = test: growth AUC normalised to DMSO control (median) (fraction of control); higher = less growth inhibition, active = hit call of the paper
Method in brief: (§2)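 Anaerobic growth was tracked hourly at OD578 for 24 h in 96-well plates of mGAM seeded at OD578 0.01 with each approved-drug library compound at 20 μM and 1% DMSO. Strains had first been passaged twice overnight without oxygen. Three biological replicates were run. The reported median is the area under the curve, calculated by the trapezoidal rule on curves truncated at entry into stationary phase and normalised to vehicle wells on the same plate.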

P. vulgatus WT = test: as above
Method in brief: as §2

[3] = test system: S. enterica typhimurium WT; test: as above
Method in brief: as §2

[4] = test system: S. enterica typhimurium tolC KO; test: as above
Method in brief: as §2

Measured: growth AUC normalised to DMSO control
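For growth AUC normalised to DMSO control (median) in this document: active when median AUC fell below 0.1.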

c1coc(CNc2ncnc3[nH]cnc23)c1 [Kinetin]
inactive: [1] 1.01 | Shigella flexneri 1.02 | Vibrio cholerae 1.01 | [2] 0.992 | P. vulgatus RND KO 1.01 | P. vulgatus WT 1.05 | [3] 1 | [4] 1.01

CCCCC(C)(O)C/C=C/[C@H]1[C@H](O)CC(=O)[C@@H]1CCCCCCC(=O)OC (mixture of isomers) [Misoprostol]
inactive: [1] 1.02 | Shigella flexneri 1.01 | Vibrio cholerae 1.02 | [2] 1.01 | P. vulgatus RND KO 0.996 | P. vulgatus WT 0.992 | [3] 1.01 | [4] 0.991

NS(=O)(=O)c1cc2c(cc1C(F)(F)F)NC(Cc1ccccc1)NS2(=O)=O (stereo not drawn) [Bendroflumethiazide]
inactive: [1] 1 | Shigella flexneri 1.01 | Vibrio cholerae 0.997 | [2] 1.01 | P. vulgatus RND KO 0.962 | P. vulgatus WT 0.977 | [3] 1.01 | [4] 0.993

CO/N=C(\C(=O)N[C@@H]1C(=O)N2C(C(=O)O)=C(C[N+]3(C)CCCC3)CS[C@H]12)c1csc(N)n1 [Cefepime hydrochloride]
active: [1] 0.00376 | Shigella flexneri 0.0351 | Vibrio cholerae 0.178 | [2] 0.049 | P. vulgatus RND KO 0.0104 | P. vulgatus WT 0.0103 | [3] 0.00386 | [4] 0.00189

O=C(Nc1cccc2c(=O)cc(-c3nnn[nH]3)oc12)c1ccc(OCCCCc2ccccc2)cc1 [Pranlukast]
inactive: [1] 1.01 | Shigella flexneri 0.991 | Vibrio cholerae 1 | [2] 0.95 | P. vulgatus RND KO 0.968 | P. vulgatus WT 0.957 | [3] 1.01 | [4] 0.987

CC(C)COCC(CN(Cc1ccccc1)c1ccccc1)N1CCCC1 (stereo not drawn) [Bepridil hydrochloride]
inactive: [1] 1 | Shigella flexneri 0.965 | Vibrio cholerae 0.875 | [2] 1.02 | P. vulgatus RND KO 0.996 | P. vulgatus WT 0.982 | [3] 0.986 | [4] 0.906

CN1CCCC(n2nc(Cc3ccc(Cl)cc3)c3ccccc3c2=O)CC1 (stereo not drawn) [Azelastine hydrochloride]
inactive: [1] 1.01 | Shigella flexneri 0.989 | Vibrio cholerae 0.932 | [2] 0.969 | P. vulgatus RND KO 1.01 | P. vulgatus WT 1 | [3] 1 | [4] 0.935

O=C(NCCN1CCOCC1)c1ccc(Cl)cc1 [Moclobemide]
inactive: [1] 0.981 | Shigella flexneri 0.961 | Vibrio cholerae 0.957 | [2] 1.01 | P. vulgatus RND KO 0.994 | P. vulgatus WT 0.987 | [3] 0.998 | [4] 0.996

C[C@@H](O[C@H]1OCCN(Cc2n[nH]c(=O)[nH]2)[C@H]1c1ccc(F)cc1)c1cc(C(F)(F)F)cc(C(F)(F)F)c1 [Aprepitant]
active: P. vulgatus RND KO 0.0129 | P. vulgatus WT 0.0137
inactive: [1] 0.993 | Shigella flexneri 0.978 | Vibrio cholerae 0.985 | [2] 0.976 | [3] 0.994 | [4] 0.997

CC(=O)OCC(=O)[C@@]12OC3(CCCC3)O[C@@H]1C[C@H]1[C@@H]3CCC4=CC(=O)C=C[C@]4(C)[C@@]3(F)[C@@H](O)C[C@@]12C [Amcinonide]
inactive: [1] 1.01 | Shigella flexneri 1.02 | Vibrio cholerae 1.04 | [2] 1.04 | P. vulgatus RND KO 0.993 | P. vulgatus WT 0.991 | [3] 1.01 | [4] 0.988

NC(=O)c1cc[n+](CC2=C(C(=O)[O-])N3C(=O)[C@@H](NC(=O)[C@@H](c4ccccc4)S(=O)(=O)O)[C@H]3SC2)cc1 [Cefsulodin sodium salt]
active: [2] 0.865
inactive: [1] 0.944 | Shigella flexneri 0.999 | Vibrio cholerae 0.976 | P. vulgatus WT 0.983 | [3] 1 | [4] 0.978

C[C@@H](O)[C@H]1C(=O)N2C(C(=O)O)=C(SCCNC=N)C[C@H]12 [Imipenem]
active: Shigella flexneri 0.63
inactive: [1] 1.02 | Vibrio cholerae 1 | [2] 0.967 | [3] 1 | [4] 0.996

CCN(CC)CCCC(C)Nc1ccnc2cc(Cl)ccc12 (stereo not drawn) [Chloroquine diphosphate]
inactive: [1] 0.997 | Shigella flexneri 0.982 | Vibrio cholerae 1.01 | [2] 1.01 | P. vulgatus RND KO 1.02 | P. vulgatus WT 1.02 | [3] 1 | [4] 1

CC1(C)S[C@@H]2[C@H](NC(=O)[C@H](N)c3ccccc3)C(=O)N2[C@H]1C(=O)O [Ampicillin trihydrate]
active: [1] 0.00858 | Shigella flexneri 0.0549 | Vibrio cholerae 0.254 | [2] 0.0564 | P. vulgatus WT 0.0887 | [3] 0.0624 | [4] 0.0201

CC(C)NC[C@H](O)COc1cccc2ccccc12 [(S)-(-)-Propranolol hydrochloride]
inactive: Shigella flexneri 0.997 | Vibrio cholerae 1.01 | [2] 0.996 | P. vulgatus RND KO 1.04 | P. vulgatus WT 1.06 | [3] 0.989 | [4] 0.986

O=C(O)c1cc(/N=N/c2ccc(S(=O)(=O)Nc3ccccn3)cc2)ccc1O [Sulfasalazine]
inactive: Shigella flexneri 1.01 | Vibrio cholerae 1.01 | [2] 0.99 | P. vulgatus RND KO 1 | P. vulgatus WT 1.02 | [3] 1.01 | [4] 1.01

Nc1nc2ccc(OC(F)(F)F)cc2s1 [Riluzole hydrochloride]
inactive: [1] 1.01 | Shigella flexneri 0.993 | Vibrio cholerae 0.937 | [2] 0.984 | P. vulgatus RND KO 0.999 | [3] 0.979 | [4] 0.976

CCOC(=O)[C@H](CCc1ccccc1)N[C@@H](C)C(=O)N1CCC[C@H]1C(=O)O [Enalapril maleate]
inactive: [1] 1 | Shigella flexneri 1.04 | Vibrio cholerae 1.03 | [2] 1.02 | P. vulgatus RND KO 1 | P. vulgatus WT 1.02 | [3] 1.01 | [4] 0.997

O=C(O)c1cccnc1 [Niacin]
inactive: Shigella flexneri 1.02 | Vibrio cholerae 1.06 | [2] 0.993 | P. vulgatus RND KO 1.05 | P. vulgatus WT 1.09 | [3] 1.02 | [4] 0.985

Cc1onc(-c2ccccc2)c1C(=O)N[C@@H]1C(=O)N2[C@@H]1SC(C)(C)[C@@H]2C(=O)O [Oxacillin sodium]
inactive: [1] 0.975 | Shigella flexneri 1.03 | Vibrio cholerae 0.961 | P. vulgatus WT 0.151 | [3] 0.994
active: [2] 0.908 | [4] 0.0924

CCN(CC)C(=S)SSC(=S)N(CC)CC [Disulfiram]
inactive: Shigella flexneri 0.968 | Vibrio cholerae 0.989 | [2] 0.97 | P. vulgatus RND KO 0.896 | P. vulgatus WT 1.07 | [3] 0.995 | [4] 1

CCCC(=O)Nc1ncnc2c1ncn2[C@@H]1O[C@@H]2COP(=O)(O)O[C@H]2[C@H]1OC(=O)CCC [Bucladesine sodium salt]
inactive: Shigella flexneri 1 | Vibrio cholerae 1.01 | [2] 0.998 | P. vulgatus RND KO 1.02 | P. vulgatus WT 1.01 | [3] 1.01 | [4] 1.01

C[C@]1(Cn2ccnn2)[C@H](C(=O)O)N2C(=O)C[C@H]2S1(=O)=O [Tazobactam]
inactive: [1] 0.986 | Shigella flexneri 0.976 | Vibrio cholerae 0.972 | [2] 0.99 | P. vulgatus WT 0.57 | [3] 0.99 | [4] 1

Cn1c(=O)c2[nH]cnc2n(C)c1=O [Aminophylline]
inactive: Shigella flexneri 1.03 | Vibrio cholerae 1.03 | [2] 0.979 | P. vulgatus RND KO 1.03 | P. vulgatus WT 1.05 | [3] 0.993 | [4] 1.01

CC(C)OC(=O)C(C)(C)Oc1ccc(C(=O)c2ccc(Cl)cc2)cc1 [Fenofibrate]
inactive: Shigella flexneri 0.971 | Vibrio cholerae 1 | [2] 0.992 | P. vulgatus RND KO 0.996 | P. vulgatus WT 1.01 | [3] 1 | [4] 0.94

Cc1onc(-c2c(F)cccc2Cl)c1C(=O)N[C@@H]1C(=O)N2[C@@H]1SC(C)(C)[C@@H]2C(=O)O [Flucloxacillin sodium]
active: [4] 0.0123
inactive: [1] 0.993 | Shigella flexneri 1.01 | Vibrio cholerae 0.999 | [2] 0.989 | P. vulgatus WT 0.132 | [3] 1.02

CNCC(O)c1ccc(OC(=O)C(C)(C)C)c(OC(=O)C(C)(C)C)c1 (stereo not drawn) [Dipivefrin hydrochloride]
inactive: [1] 1.01 | Shigella flexneri 1.04 | Vibrio cholerae 1.05 | [2] 1.01 | P. vulgatus RND KO 1.02 | P. vulgatus WT 1.03 | [3] 1.02 | [4] 0.953

CCOC(=O)O[C@]1(C(=O)COC(=O)CC)CC[C@H]2[C@@H]3CCC4=CC(=O)C=C[C@]4(C)[C@H]3[C@@H](O)C[C@@]21C [Prednicarbate]
inactive: [1] 1.01 | Shigella flexneri 1.03 | [2] 1 | P. vulgatus RND KO 1 | P. vulgatus WT 1.04 | [3] 0.992 | [4] 0.967
